# Hit rate of the full screen: of about 40,000 compounds, about 1,400 (3.5%) were called active.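 Rule for the calls: active = any of four per-well response measures lying three or more SD from its plate-wide compound average, in either direction; inactive = the rest, inconclusive results apart.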 Shown is part of a subset that was picked to be rich in actives.
# Target: Voltage-dependent calcium channel gamma-2 subunit (Mus musculus) + Glutamate receptor 2 (Rattus norvegicus) (UniProt O88602+P19491)
# Assay: AMPAR-TARP gamma-2 complex positive or negative modulation – cell-based, membrane potential dye, primary screen (AID 1259245)
# Settings: HEK293 GluA2+stargazin, membrane potential dye (FDSS), glutamate EC50, at 30 µM, hits were called plate by plate, in both directions; compound max-min signal: compound-alone response (agonism); glutamate slope, % of max: measured here: glutamate response slope, % max
# Voltage-dependent calcium channel gamma-2 subunit (Mus musculus) + Glutamate receptor 2 (Rattus norvegicus), sequence (O88602 whole entry, looked up): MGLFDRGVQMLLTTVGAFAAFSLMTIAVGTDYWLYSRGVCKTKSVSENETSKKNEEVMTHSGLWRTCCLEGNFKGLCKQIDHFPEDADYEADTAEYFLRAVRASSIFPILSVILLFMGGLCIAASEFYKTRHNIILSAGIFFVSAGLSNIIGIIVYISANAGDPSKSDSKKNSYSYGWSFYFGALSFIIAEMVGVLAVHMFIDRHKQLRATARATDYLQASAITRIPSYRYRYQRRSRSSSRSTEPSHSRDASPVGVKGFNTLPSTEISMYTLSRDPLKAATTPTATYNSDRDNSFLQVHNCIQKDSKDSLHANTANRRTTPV
# Voltage-dependent calcium channel gamma-2 subunit (Mus musculus) + Glutamate receptor 2 (Rattus norvegicus), sequence (P19491 whole entry, looked up): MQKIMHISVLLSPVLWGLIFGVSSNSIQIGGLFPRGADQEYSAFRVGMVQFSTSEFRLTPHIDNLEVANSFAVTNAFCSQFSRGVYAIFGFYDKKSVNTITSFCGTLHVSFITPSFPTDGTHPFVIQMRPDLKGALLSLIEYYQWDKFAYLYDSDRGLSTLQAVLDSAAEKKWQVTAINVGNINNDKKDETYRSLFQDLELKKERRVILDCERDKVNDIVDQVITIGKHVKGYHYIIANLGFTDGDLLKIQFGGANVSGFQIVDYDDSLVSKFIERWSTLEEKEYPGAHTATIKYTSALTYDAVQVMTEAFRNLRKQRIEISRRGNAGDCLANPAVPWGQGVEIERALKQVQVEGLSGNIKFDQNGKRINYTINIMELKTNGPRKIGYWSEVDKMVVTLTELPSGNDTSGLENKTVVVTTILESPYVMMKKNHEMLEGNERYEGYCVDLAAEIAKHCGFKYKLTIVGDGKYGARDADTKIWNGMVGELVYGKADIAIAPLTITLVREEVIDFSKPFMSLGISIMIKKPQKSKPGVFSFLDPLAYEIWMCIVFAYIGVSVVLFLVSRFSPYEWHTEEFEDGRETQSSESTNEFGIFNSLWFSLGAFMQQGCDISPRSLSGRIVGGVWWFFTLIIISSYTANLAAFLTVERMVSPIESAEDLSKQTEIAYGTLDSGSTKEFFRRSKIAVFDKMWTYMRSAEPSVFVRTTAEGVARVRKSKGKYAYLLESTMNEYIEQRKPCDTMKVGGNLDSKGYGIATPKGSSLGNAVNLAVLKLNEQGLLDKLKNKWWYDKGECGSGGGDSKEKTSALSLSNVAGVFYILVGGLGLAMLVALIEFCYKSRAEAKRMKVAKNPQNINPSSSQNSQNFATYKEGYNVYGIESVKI
SMILES,compound max-min signal,"glutamate response, % of max","glutamate slope, % of max [%]"
O=[N+]([O-])c1cccc(CSc2nnc(-c3ccncc3)o2)c1,0.0611,20.8% (inactive),47.1
COc1ccc(CNC(=O)N2CCC(c3cccs3)CC2)cc1,0.14,40.4% (inactive),59.7
CC(=O)c1ccc(NC(=O)CSc2ccc(NC(=O)c3ccco3)nn2)cc1,0.0373,24.5% (active),47
O=c1oc(-c2ccncc2)nc2c(Cl)cccc12,0.253,22.4% (active),51.7
CCc1nc2sc(C(c3ccc(F)c(F)c3)N3CCN(C(C)=O)CC3)c(O)n2n1 (stereo unspecified),0.111,52.6% (inactive),74.4
O=S(=O)(NCC(O)c1ccsc1)c1cccs1 (stereo unspecified),0.105,47.4% (inactive),63.3
COc1ccc2c(c1)c(/C=C1\Oc3cc(O)cc(C)c3C1=O)cn2C,0.239,23.6% (active),43.9
CC(=O)N1CCN(c2ccnc3c2c(=O)n(CC(=O)NCc2ccco2)c(=O)n3C)CC1,0.103,49.5% (inactive),74.3
CCCC(CCC)C(=O)Nc1cc(C)nn1-c1nc2c(cnn2-c2cccc(Cl)c2)c(=O)[nH]1,0.134,34% (inactive),47.5
c1nc(N2CCN(Cc3ccc4c(c3)OCO4)CC2)c2c3c(sc2n1)CCCC3,0.0914,49% (inactive),68.7
COC(=O)c1ccc(NC(=O)CSc2nc(-c3ccccc3)c(N)s2)cc1,0.12,38.3% (inactive),63
Cc1ccc(-n2ccnc2N2CCN(CC(=O)Nc3ccc4c(c3)OCO4)CC2)cc1,0.0402,18.2% (inactive),39.2
O=C(CCCS(=O)(=O)c1ccc(F)cc1)Nc1cccc2c1C(=O)NC2=O,0.0985,41.1% (inactive),66.5
O=S(=O)(NCC#CCN1CCc2ccccc2C1)c1ccc(Br)cc1,0.0488,43.9% (inactive),66.2
CCN1CC(c2nc3ccccc3n2Cc2ccc(Cl)c(Cl)c2)CC1=O (stereo unspecified),0.144,41.2% (inactive),66.5
CCCn1c(N2CCC(C(N)=O)CC2)nc2c1c(=O)n(C)c(=O)n2C,0.0828,24.8% (inactive),45.3
O=C(Nc1ccc(S(=O)(=O)Nc2nccs2)cc1)c1csc(-c2cnccn2)n1,0.274,48.2% (active),85.9
Cc1nc2ccccc2c(=O)n1-c1cccc(NC(=O)CCC2CCCCC2)c1,0.0678,11% (inactive),28.2
Cc1c(Cl)ccc2sc(N(Cc3ccccn3)C(=O)Cc3ccc(S(C)(=O)=O)cc3)nc12,0.0569,22.1% (inactive),54.5
COc1ccc(N(Cc2cccc(C)c2)S(=O)(=O)c2ccc3nnc(C)n3c2)cc1,0.0921,39% (inactive),70.3
COc1ccc(-c2ccc(=O)n(CCCC(=O)Nc3ccccc3-c3ccccc3)n2)cc1,0.0404,21.1% (inactive),39
CCN1CC(c2nc3ccccc3n2Cc2ccccc2F)CC1=O (stereo unspecified),0.0186,31.3% (inactive),50
O=c1ccc2cc(S(=O)(=O)Nc3cc(Cl)ccc3O)ccc2o1,0.209,16.4% (active),35.5
CCCCCOc1cccc(C(=O)Nc2ccc(S(=O)(=O)Nc3nnc(CC)s3)cc2)c1,0.112,38.7% (inactive),62.1

SMILES,compound max-min signal,"glutamate response, % of max","glutamate slope, % of max [%]"
COc1ccc(C(=O)NCCOc2ccc(-c3ccc(F)cc3)nn2)c(OC)c1,0.0424,40.3% (inactive),60.6
Cc1cnc2c(c1NCCc1ccc(S(N)(=O)=O)cc1)c(=O)n(C)c(=O)n2C,0.167,32.2% (active),50
CC1CCN(C(=O)C(=O)Nc2c3c(nn2-c2ccc(F)cc2)CSC3)CC1,0.0271,24.1% (inactive),44.2
CCOc1ccc(C(=O)Nc2sc3c(c2-c2nc4ccccc4s2)CCN(C)C3)cc1,0.114,34.3% (inactive),50.1
CCOC(=O)C(CC)Sc1ccnc2c1c(=O)n(C)c(=O)n2C (stereo unspecified),0.0572,21.5% (inactive),49.8
CCc1ccc(NC(=O)Cn2c(=O)c3c(N4CCN(C(C)=O)CC4)ccnc3n(C)c2=O)cc1,0.159,32.2% (active),55.8
CCCc1ccc(C(=O)NCC(C)(O)COC)cc1 (stereo unspecified),0.117,37.6% (inactive),59.3
O=C(NCCN1CCOC(c2ccccc2)C1)c1c(F)cccc1F (stereo unspecified),0.0396,14.5% (inactive),32.8
COc1ccc(CC(=O)NCCOc2cc(C)cc(C)c2)cc1OC,0.0873,52% (inactive),63.4
Cc1[nH]c(=O)[nH]c(=O)c1CC(=O)N1CCN(S(C)(=O)=O)CC1,0.153,46.3% (inactive),86.1
Cc1cc(S(=O)(=O)NCC2(O)CCCC2)ccc1F,0.0902,36% (inactive),60.8
CC(O)(CNC(=O)/C=C/c1ccccc1)c1ccccc1 (stereo unspecified),0.0976,44.2% (inactive),61.2
CCOc1ccc(-c2cc(=O)n(CCCC(=O)Nc3cc(C)ns3)cn2)cc1,0.074,-0.752% (active),5.34
Cc1ccccc1C(=O)Nn1cnc2c(cnn2C(C)(C)C)c1=O,0.0501,31.3% (inactive),53.1
Cc1ccc(-n2ncc3c(=O)n(CC(=O)N4CCOCC4)cnc32)cc1C,0.0678,29.7% (inactive),52.9
COc1cn(CC(=O)Nc2ccc(NC(C)=O)cc2)c(CSc2ncccn2)cc1=O,0.0519,26.3% (inactive),40.3
COc1ccc(Cl)c2sc(N(CCCN3CCOCC3)C(=O)c3ccno3)nc12,0.17,19.9% (active),29.3
Cc1ccccc1NC(=O)NC1(c2nc(-c3ccsc3)no2)CCCCC1,0.081,34.5% (inactive),56
COc1ccc([N+](=O)[O-])cc1NC(=O)c1ccno1,0.13,15.2% (inactive),32.1
COc1ccc(S(=O)(=O)N2CCN(c3ccc4nncn4n3)CC2)cc1C,0.114,18.4% (inactive),44.4
O=S(=O)(c1ccc(C2CCCCC2)cc1)N1CCC(Cc2ccccc2)CC1,0.0564,25.6% (inactive),44.4
COc1ccc(S(=O)(=O)NCC(O)c2cccn2C)c(C)c1 (stereo unspecified),0.107,43.5% (inactive),60.7
O=C(c1ccno1)N1CCN(c2nc3ccc([N+](=O)[O-])cc3s2)CC1,0.188,27.8% (active),50.2

# — PubChem BioAssay AID1259245 (Vanderbilt High Throughput Screening Facility, 2017)
